# Calls of active or inactive are those of the source. Unless noted, the rule behind the calls is not given here.
# How the values were obtained:
# [1] = tested on: Wnt5a (protein binding on small-molecule microarray); test: small molecules binding Wnt5a protein – biophysical, small-molecule microarray, 635/667 nm fluorescence, primary screen (AID 1142); conditions: 635 nm fluorescence, higher = more signal;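 note: fluorescence read at 667 nm with signal to noise per printed feature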
# [2] = ATP-based viability of Huh7 replicon cells – cell-based, CellTiter-Glo luminescence, basal, 48 h, cytotoxicity control for HCV replication inhibitor project, primary screen (AID 1143); conditions: higher = more signal, called active from +8 up or from −8 down;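 note: Huh7 hepatoma cells carrying a hepatitis C replication reporter with no stimulus; test concentration not given here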
# [3] = Pseudomonas biofilm growth suppression – PAO1 strain, BacTiter-Glo luminescence, LB-PBS, primary screen (AID 1144); conditions: P. aeruginosa PAO1 biofilm, 12 h, higher = more signal
# [4] = basal CRE-LacZ reporter activity in PC12 – cell-based, unstimulated, primary screen (AID 1145); conditions: no forskolin, luminescence, 4.5 h, higher = more signal, called active from +8 up or from −8 down
# [5] = forskolin-driven CRE-LacZ activity in PC12 – cell-based, CRE-LacZ reporter, forskolin-stimulated, primary screen (AID 1146); conditions: luminescence, 4.5 h, higher = more signal, called active from +8 up or from −8 down;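 note: PC12 cells with 6xCRE LacZ reporter stimulated by forskolin 10 µM; beta-galactosidase reporter signal reflecting CREB driven transcription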
# [6] = target: Streptavidin (Streptomyces avidinii) (UniProt P22629); test: compounds binding control protein streptavidin – biophysical, small-molecule microarray, 635/667 nm fluorescence, artefact control for SMM compound annotation, primary screen (AID 1147); conditions: higher = more signal;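 note: signal reflects streptavidin binding to arrayed compounds as a control protein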
# Sequence of Streptavidin (Streptomyces avidinii) (P22629 whole entry, looked up): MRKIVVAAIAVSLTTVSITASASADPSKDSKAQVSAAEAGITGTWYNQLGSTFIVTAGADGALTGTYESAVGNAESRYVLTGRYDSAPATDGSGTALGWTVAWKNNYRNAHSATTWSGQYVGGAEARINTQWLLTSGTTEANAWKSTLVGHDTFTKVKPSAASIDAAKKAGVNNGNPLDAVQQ
# [7] = probe aInhba binding on compound microarray – biochemical, small-molecule microarray, 635/667 nm fluorescence, primary screen (AID 1148); conditions: higher = more signal;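 note: score merges 667nm spot fluorescence with signal-to-noise for antibody binding to printed compounds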
# Torsin-1A (Homo sapiens) [8] = target: Torsin-1A (Homo sapiens) (UniProt O14656); test: TOR1A wild-type binding on microarray – cell lysate, small-molecule microarray, lysate, 635/667 nm, primary screen (AID 1149); conditions: COS7 hTOR1A-WT lysate, 635 nm fluorescence, higher = more signal
# Sequence of Torsin-1A (Homo sapiens) (O14656 whole entry, looked up): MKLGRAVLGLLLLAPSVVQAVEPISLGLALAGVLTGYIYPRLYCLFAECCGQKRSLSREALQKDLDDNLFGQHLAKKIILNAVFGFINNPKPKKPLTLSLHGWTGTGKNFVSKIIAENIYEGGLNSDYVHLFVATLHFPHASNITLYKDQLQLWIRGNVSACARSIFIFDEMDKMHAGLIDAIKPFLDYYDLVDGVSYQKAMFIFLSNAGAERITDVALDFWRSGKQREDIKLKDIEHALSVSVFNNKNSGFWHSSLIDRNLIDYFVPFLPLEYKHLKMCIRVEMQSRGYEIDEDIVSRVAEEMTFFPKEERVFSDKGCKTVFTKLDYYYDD
# Torsin-1A (Homo sapiens) [9] = target: Torsin-1A (Homo sapiens) (UniProt O14656); test: torsin A mutant lysate binding on microarrays – cell lysate, small-molecule microarray, COS7 lysate, 635/667 nm fluorescence, primary screen (AID 1150); conditions: COS7 hTOR1A mutant lysate, 635 nm fluorescence, higher = more signal;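 note: score pools 667 nm emission and signal to noise measuring lysate protein binding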
# [10] = tested on: Sonic hedgehog protein (Shh); test: Sonic hedgehog microarray binding compounds – biochemical, small-molecule microarray, 635/667 nm fluorescence, primary screen (AID 1151); conditions: 635 nm fluorescence, higher = more signal;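 note: Shh protein binding to compounds spotted on small-molecule microarray slides; score combines spot fluorescence intensity with signal-to-noise across triplicate slides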
# [11] = optical density shifts of acrAB sulA E. coli – strain DRC41, OD650, 48 h, E. coli filamentation inducer project, primary screen (AID 1152); conditions: higher = more signal, called active from +8 up or from −8 down;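 note: E. coli MC1000 strain DRC41 lacking acrAB efflux pump and sulA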
# [12] = probe aLefty1 binding on compound microarray – biochemical, small-molecule microarray, 635/667 nm fluorescence, primary screen (AID 1153); conditions: higher = more signal;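 note: score merges spot fluorescence with signal-to-noise ratio from the scanned slide images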
# [13] = plasmodial surface anion channel blockers, osmotic lysis – cell-based, P. falciparum Indochina, OD700, 1 h, primary screen (AID 1154); conditions: P. falciparum Indochina infected RBC osmotic lysis, higher = more signal, called active from +8 up or from −8 down
# [14] = plasmodial surface anion channel blockers, osmotic lysis – cell-based, P. falciparum Indochina, OD700, 2 h, primary screen (AID 1155);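 note: lysis reports solute entry through the parasite surface anion channel PSAC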; conditions: P. falciparum Indochina infected erythrocytes, higher = more signal, called active from +8 up or from −8 down
# [15] = changes in parasitized red cell lysis, either direction – P. falciparum Indochina, OD700, 3 h, PSAC antagonist project, primary screen (AID 1156); conditions: P. falciparum-infected erythrocytes, osmotic lysis, higher = more signal, called active from +8 up or from −8 down
# [16] = plasmodial surface anion channel blockers, osmotic lysis – cell-based, P. falciparum Indochina, OD700, 18 h, primary screen (AID 1157); conditions: P. falciparum Indochina infected erythrocytes, osmotic lysis OD700, 18 h; higher = more signal, called active from +8 up or from −8 down
# [17] = S6 kinase pathway phospho-S6 level changes – cell-based, A549, cytoblot, luminescence, serum-stimulated, primary screen (AID 1158); conditions: 5 h, higher = more signal;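 note: serum-stimulated A549 lung adenocarcinoma cells; signal is phosphorylated S6 detected by cytoblot immunostaining with HRP secondary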
# [18] = target: NADPH oxidase 2 (Homo sapiens) (UniProt P04839); test: compounds shifting NOX2 Amplex Red fluorescence – cell-based, HEK293-NOX2, PMA-stimulated, NOX inhibitor project, primary screen (AID 1159); conditions: 45 min, higher = more signal, called active from +8 up or from −8 down; note: test concentration not given here
# Sequence of NADPH oxidase 2 (Homo sapiens) (P04839 whole entry, looked up): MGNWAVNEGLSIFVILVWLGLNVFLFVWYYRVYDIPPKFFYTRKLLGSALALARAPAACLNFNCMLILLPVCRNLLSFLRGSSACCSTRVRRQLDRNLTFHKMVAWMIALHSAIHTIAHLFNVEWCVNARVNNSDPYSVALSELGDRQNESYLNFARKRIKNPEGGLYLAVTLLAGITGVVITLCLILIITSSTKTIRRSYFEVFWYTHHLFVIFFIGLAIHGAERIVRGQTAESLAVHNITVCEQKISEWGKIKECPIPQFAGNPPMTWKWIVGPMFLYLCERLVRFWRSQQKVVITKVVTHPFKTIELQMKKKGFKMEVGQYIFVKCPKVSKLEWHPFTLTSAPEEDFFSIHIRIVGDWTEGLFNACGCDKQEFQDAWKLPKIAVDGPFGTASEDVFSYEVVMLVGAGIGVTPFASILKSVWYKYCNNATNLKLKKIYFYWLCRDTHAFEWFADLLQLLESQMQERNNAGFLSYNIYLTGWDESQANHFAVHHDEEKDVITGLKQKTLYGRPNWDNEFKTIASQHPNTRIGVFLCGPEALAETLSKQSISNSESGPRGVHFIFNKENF
# [19] = target: NADPH oxidase 4 (Homo sapiens) (UniProt Q9NPH5); test: compounds shifting NOX4 Amplex Red fluorescence – cell-based, HEK293-NOX4, tetracycline-induced, NOX inhibitor project, primary screen (AID 1160); conditions: HEK293-NOX4, Amplex Red H2O2 fluorescence, 45 min; higher = more signal, called active from +8 up or from −8 down
# Sequence of NADPH oxidase 4 (Homo sapiens) (Q9NPH5 whole entry, looked up): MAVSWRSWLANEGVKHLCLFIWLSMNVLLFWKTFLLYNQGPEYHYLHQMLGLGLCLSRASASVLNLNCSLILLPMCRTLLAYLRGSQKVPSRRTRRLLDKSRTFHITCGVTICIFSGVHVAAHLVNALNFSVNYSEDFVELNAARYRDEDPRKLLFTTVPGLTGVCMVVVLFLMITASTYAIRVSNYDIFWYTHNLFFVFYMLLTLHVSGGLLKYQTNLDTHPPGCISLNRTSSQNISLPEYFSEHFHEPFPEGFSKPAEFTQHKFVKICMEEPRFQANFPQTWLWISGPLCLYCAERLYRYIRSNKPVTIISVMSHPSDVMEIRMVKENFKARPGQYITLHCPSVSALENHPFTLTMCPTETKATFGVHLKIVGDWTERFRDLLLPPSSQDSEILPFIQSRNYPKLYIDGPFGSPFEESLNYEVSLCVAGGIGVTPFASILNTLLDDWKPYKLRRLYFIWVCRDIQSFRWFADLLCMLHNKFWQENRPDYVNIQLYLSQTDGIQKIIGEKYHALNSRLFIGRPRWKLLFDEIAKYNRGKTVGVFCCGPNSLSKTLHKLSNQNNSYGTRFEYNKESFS
# [20] = target: NADPH oxidase 5 (Homo sapiens) (UniProt Q96PH1); test: compounds shifting NOX5 Amplex Red fluorescence – cell-based, HEK293-NOX5, NOX inhibitor project, primary screen (AID 1161); conditions: HEK293-NOX5, ionomycin, 45 min, higher = more signal
# Sequence of NADPH oxidase 5 (Homo sapiens) (Q96PH1 whole entry, looked up): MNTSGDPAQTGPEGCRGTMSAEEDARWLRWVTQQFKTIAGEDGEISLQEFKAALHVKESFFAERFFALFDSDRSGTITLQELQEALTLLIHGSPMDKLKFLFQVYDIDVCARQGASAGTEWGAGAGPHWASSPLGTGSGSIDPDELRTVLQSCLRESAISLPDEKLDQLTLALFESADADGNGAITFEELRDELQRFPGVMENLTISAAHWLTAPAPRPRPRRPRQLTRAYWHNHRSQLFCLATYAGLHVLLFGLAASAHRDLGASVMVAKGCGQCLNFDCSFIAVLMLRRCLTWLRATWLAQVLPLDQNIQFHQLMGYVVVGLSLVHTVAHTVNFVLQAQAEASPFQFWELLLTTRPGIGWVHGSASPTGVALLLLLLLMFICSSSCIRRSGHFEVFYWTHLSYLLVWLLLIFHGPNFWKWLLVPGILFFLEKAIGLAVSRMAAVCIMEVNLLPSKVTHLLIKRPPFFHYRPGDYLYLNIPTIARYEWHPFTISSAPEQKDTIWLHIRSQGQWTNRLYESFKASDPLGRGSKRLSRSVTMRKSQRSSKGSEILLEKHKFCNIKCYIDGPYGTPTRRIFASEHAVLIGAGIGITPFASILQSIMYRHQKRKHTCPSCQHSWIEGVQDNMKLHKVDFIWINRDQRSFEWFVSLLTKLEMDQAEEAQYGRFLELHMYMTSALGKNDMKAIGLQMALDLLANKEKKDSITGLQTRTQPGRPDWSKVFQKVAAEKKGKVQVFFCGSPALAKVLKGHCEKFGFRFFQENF
Compound,composite z-score [1],z-score [2],z-score [3],z-score [4],z-score [5],composite z-score [6],composite z-score [7],composite z-score (Torsin-1A (Homo sapiens) [8]),composite z-score (Torsin-1A (Homo sapiens) [9]),composite z-score [10],z-score [11],composite z-score [12],z-score [13],z-score [14],z-score [15],z-score [16],z-score [17],z-score [18],z-score [19],z-score [20]
COCCOC(=O)N1C(=O)[C@@]2(c3cc(C#CC4=CCCCC4)ccc31)[C@H](c1ccc(O)cc1)N1[C@H](c3ccccc3)[C@H](c3ccccc3)OC(=O)[C@H]1[C@@H]2C(N)=O,0.824,-1.83 (inactive),-0.591 (inactive),0.0695 (inactive),0.124 (inactive),0.17,-0.598,0.0873,0.522,2.07,-0.623 (inactive),-0.523,2.57 (inactive),-0.403 (inactive),0.193 (inactive),-0.104 (inactive),-0.0587,0.823 (inactive),0.748 (inactive),1.03
C=CCC(OC(C)=O)[C@@H]1[C@@H](N(Cc2ccc(-c3cccc(C(F)(F)F)c3)o2)C(=O)Cc2ccc(F)cc2)c2cc(OCCCO)ccc2N1C(=O)Cc1ccc(OC)cc1 (stereo not given in full),-0.186,-0.705 (inactive),-1.63 (inactive),0.236 (inactive),0.239 (inactive),-1.07,-0.183,-2.21,-0.945,0.392,0.29 (inactive),-0.191,2.58 (inactive),-0.307 (inactive),-0.876 (inactive),-0.668 (inactive),0.317,-2.17 (inactive),0.269 (inactive),-0.0149
COCCOC(=O)N1C(=O)[C@@]2(c3cc(C#CCCO)ccc31)[C@H](C(=O)Nc1nc3ccccc3s1)[C@H]1C(=O)O[C@H](c3ccccc3)[C@H](c3ccccc3)N1[C@@H]2c1ccc(OCCO)cc1,0.281,-0.224 (inactive),-1.05 (inactive),-1.14 (inactive),-0.432 (inactive),1.06,0.138,0.367,1.42,1.56,0.372 (inactive),0.352,4.19 (inactive),1.5 (inactive),0.708 (inactive),1.34 (inactive),-0.548,0.82 (inactive),0.462 (inactive),1.37
COC(=O)[C@@]1(Cc2ccc(F)cc2)[C@H]2c3cc(C(=O)N(C)C)n(CC4CC4)c3C[C@H]2CN1C(=O)c1ccccc1,1.96,-2.68 (inactive),0.163 (inactive),1.54 (inactive),0.581 (inactive),1.79,1.56,-0.532,0.224,-1.04,-0.98 (inactive),2.06,3.33 (inactive),1.15 (inactive),1.07 (inactive),1.4 (inactive),-0.884,-0.0955 (inactive),0.281 (inactive),0.873
C=CC[C@@]1(C(=O)NCc2ccccc2)N=C(c2ccc(OCCCO)cc2)O[C@@H]1c1ccccc1N=[N+]=[N-],0.465,-2.73 (inactive),-0.291 (inactive),3.85 (inactive),0.34 (inactive),1.15,0.174,1.23,0.762,-0.245,-0.304 (inactive),0.869,33.3 (active),31.1 (active),3.73 (inactive),8.16 (active),-0.126,-1.88 (inactive),1.29 (inactive),-0.965
O=C1c2ccccc2[C@@]2(Cc3ccccc3N(CC(F)(F)F)C2=O)[C@H](c2ccc(CO)cc2)N1Cc1ccccc1Cl,0.125,0.289 (inactive),-0.165 (inactive),-0.141 (inactive),-1.11 (inactive),0.0272,-0.0256,0.0329,0.293,1.42,0.606 (inactive),-0.677,0.902 (inactive),0.638 (inactive),0.955 (inactive),0.5 (inactive),0.258,0.0997 (inactive),-0.991 (inactive),-0.826
CN1C(=O)C2C=CC(C(O)c3ccc(-c4ccccc4)s3)N(N(c3ccccc3)c3ccccc3)C2C1=O (stereo not given),0.123,-0.0598 (inactive),-0.468 (inactive),-0.14 (inactive),-0.101 (inactive),1.14,0.12,0.91,-0.0126,0.409,-0.562 (inactive),0.2,3.38 (inactive),2.19 (inactive),0.977 (inactive),1.32 (inactive),-1.12,1.1 (inactive),0.963 (inactive),-1.15
Cc1ccc(C(C)CC(O)C2C=CC3C(=O)N(c4ccccc4)C(=O)C3N2Nc2ccc([N+](=O)[O-])cc2)o1 (stereo not given),0.354,-0.344 (inactive),-0.99 (inactive),0.136 (inactive),0.812 (inactive),1.71,-0.0131,-0.344,0.222,0.442,-0.571 (inactive),0.218,9.35 (active),2.22 (inactive),0.0777 (inactive),1.49 (inactive),-0.359,0.414 (inactive),-0.521 (inactive),-1.27
